Bioassay records as filed in PubChem.
The list is not random: actives were taken first. Their share in the collection is about 4%.
Wnt act – activates Wnt/beta-catenin signaling in a reporter cell assay | hit rate 1.2% among 300,000 | AID 743398 | activation, % at 9.35 µM | activator, plate reader; in the data active = activation above about 30%, passing the limit was not always enough; inconclusive = no clear call, values can overlap the other calls;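 note: 0% = neutral control wells and 100% = positive control wells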
MITF TRPM1 inh – reduces MITF-dependent TRPM1 promoter luciferase signal | AID 488899 | hit rate 0.83% among 330,000 | inhibition, % at 12.5 µM | SK-MEL-5 TRPM1 promoter luciferase, 24 h;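 active = mean inhibition across replicates of 60% or more, whatever share of single replicates reaches that level; inconclusive = some that reach 60%, reason not given; inactive = mean inhibition across replicates below 60%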
MITF act – increases MITF-driven TRPM1 promoter luciferase signal | SK-MEL-5 TRPM1-promoter luciferase, 24 h; % of positive control, neutral wells = 0 | activation, % at 12.5 µM | hit rate 0.75% among 300,000;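 active = mean activation of at least 80% with every replicate also reaching 80%; inconclusive = mean reaches 80% but some replicate falls short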;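 note: 0% = neutral control wells and 100% = parthenolide positive control wells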
esBAF inh – inhibitors of esBAF chromatin remodeling in mouse ES cells | Bmi1-luciferase knock-in reporter, 24 h; 100% = twice the neutral-well signal | hit rate 2% among 350,000 | reporter increase, % at 12.5 µM | AID 602393; in the data active = activation above about 40%; inconclusive = no clear call, values can overlap the other calls;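 note: 0% = median of the plate's neutral control wells and 100% = double that signal; a rise in the Bmi1 reporter signal indicates esBAF inhibition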
Statin myotox sup – suppression of simvastatin myotoxicity; C2C12 myotubes + simvastatin, ATP luminescence, 48 h; scaled: DMSO 0, geranylgeraniol control 100; hit rate 0.78% among 330,000; rescue of ATP level, % at 7.49 µM;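 active = mean ATP rescue above about 67%, or every replicate alone reaching that limit, limit read from the data, passing the limit was not always enough; inconclusive = no clear call, values can overlap the other calls; inactive = mean under the limit and some replicate under it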;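 note: myotubes were challenged with 10 µM simvastatin during compound exposure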
LMP1 NFkB inh – Epstein-Barr LMP1 NF-kappaB reporter inhibition; LMP1-induced NF-kappaB luciferase reporter cells, luminescence; inhibition, % at 12.5 µM; AID 504558; hit rate 0.69% among 350,000; in the data active = inhibition above about 41%; inconclusive = no clear call, values can overlap the other calls;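 note: 0% = neutral control wells and 100% = reference inhibitor control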
An asterisk follows results filed as active; ? = inconclusive; / = no result shown.

SMILES	Wnt act	MITF TRPM1 inh	MITF act	esBAF inh	Statin myotox sup	LMP1 NFkB inh
CC1C2CC(C/C2=N/NC(=O)c2cccs2)C1(C)C (configuration not stated)	2.2	5.2	-2.3	/	/	-14.3
Cc1cccc(NC(=O)CSc2nnc(-c3ccc(S(=O)(=O)N4CCOCC4)cc3)n2C)c1	-0.7	-10.0	12.0	-4.1	8.2	1.4
CCOC(=O)c1nnn(-c2ccccc2)c1C	0.4	-13.8	12.7	13.1	-20.8	-5.9
O=S(=O)(Nc1cccc2cccnc12)c1ccccc1	4.3	89.5*	-89.3	3.4	43.2	-1.0
COC(=O)CNC(=O)Cn1nc(C)c([N+](=O)[O-])c1C	37.7*	9.2	-11.5	/	/	7.3
CC1CN(C(C)C(=O)NNC(=O)c2ccc(F)cc2)CC(C)O1 (configuration not stated)	-0.7	-15.3	10.1	0.6	5.2	-9.1
CCCC(=O)NC(c1ccc(C)cc1)c1ccc2cccnc2c1O (configuration not stated)	/	/	/	-53.3	-15.1	62.5*
Cc1ccnc(NC(=O)Nc2cccc(F)c2)n1	80.0*	-29.4	28.5	12.8	-2.6	-11.6
CCS(=O)(=O)c1ncc(Cl)c(C(=O)Nc2ccc(S(=O)(=O)N(C)c3ccccc3)cc2)n1	-15.9	97.7*	-97.4	-75.6	-657.2	57.0*
N#C[C@H]1[C@@H](c2ccc(-c3cccc(F)c3)cc2)[C@H](CO)N1C(=O)NC1CCCC1	/	/	/	2.2	-23.8	/
c1ccc2c(c1)nnn2-c1ncnc2sc3c(c12)CCCC3	/	-4.5	2.1	0.1	-46.2	-4.7
CCOc1ccccc1CN1CCNC(=O)C1CC(=O)NCCC1=CCCCC1 (configuration not stated)	0.7	-6.8	7.4	/	/	-5.9
CCCC(=O)NC(c1ccc(Cl)cc1)c1ccc2cccnc2c1O (configuration not stated)	-10.0	74.7*	-73.2	-58.0	-66.8	?
O=C1c2ccccc2NC2(CCCCC2)N1c1ccc(O)cc1	0.6	-26.9	30.2	3.9	136.8*	-2.6
C[C@H]1CN([C@@H](C)CO)C(=O)Cc2cc(NC(=O)CCCCCC(=O)Nc3ccccc3N)ccc2O[C@@H]1CN(C)Cc1ccc(C(F)(F)F)cc1	/	/	/	5.4	?	/
O=S(=O)(c1ccc(NC(=S)NN=Cc2ccccc2O)cc1)N1CCCCC1	66.8*	24.2	/	/	/	-5.4
COc1cccc(NC(=O)Nc2nccc(C)n2)c1	6.9	-1.5	-5.1	/	/	29.8
O=C(NC(Nc1nc2ccc([N+](=O)[O-])cc2s1)(C(F)(F)F)C(F)(F)F)c1cccnc1	-2.9	78.0*	-75.9	/	/	31.9
CCOC(=O)N1CCN(C(=O)c2ccc(C)c(S(=O)(=O)Nc3ccccc3)c2)CC1	-1.9	7.9	/	-4.4	5.0	3.0
Cc1cc(C)c2c(N)c(C(=O)NCC3CCCCC3)sc2n1	-3.7	-87.8	88.5*	7.7	-0.7	-13.3
COc1ccccc1C(O)Cc1nc2ccccc2n1C (configuration not stated)	/	-67.3	68.2	48.3*	4.4	-10.1
COc1ccc(NC(=O)Nc2ccc(Br)cn2)cc1	27.2	-87.8	87.1*	/	/	-19.8
O=C(O)COc1ccc(NC(=O)C(c2ccccc2)c2ccccc2)cc1	0.7	6.5	-3.9	-5.8	-3.8	0.8
COc1ccc(NC(=S)NCc2ccc(F)cc2)cc1	3.4	5.3	-6.6	42.4*	-0.1	10.3
Cc1ccc(S(=O)(=O)N(CC(=O)NCc2ccncc2)Cc2ccccc2F)cc1	1.1	-10.7	8.4	1.4	1.2	-5.5
SMILES	Wnt act	MITF TRPM1 inh	MITF act	esBAF inh	Statin myotox sup	LMP1 NFkB inh
COc1ccc(C(=O)/C=C/Nc2ccc([N+](=O)[O-])cc2C)cc1OC	-3.6	-35.5	38.8	/	/	-2.1
C[C@H]1CCCCO[C@H](CN(C)C(=O)Nc2ccc(C(F)(F)F)cc2)[C@@H](C)CN([C@@H](C)CO)C(=O)c2cc(NC(=O)c3ccccc3)ccc2O1	/	/	/	4.1	-33.2	/
Cc1[nH]n(C(N)=S)c(=O)c1N=Nc1cccc(C(F)(F)F)c1	26.5	-39.4	36.8	/	/	-41.3
CCn1c(CC(=O)Nc2ccc(C)c(Cl)c2)nnc1SCCOc1ccc(OC)cc1	/	1.8	-0.3	-9.1	7.3	4.7
COc1ccc(S(=O)(=O)Nc2ccc3c(c2)CC(=O)N([C@@H](C)CO)C[C@@H](C)[C@H](CN(C)Cc2ccc(-c4ccccc4)cc2)O3)cc1	/	/	/	1.9	140.2*	/
CC1(C)Cc2c(c(N3CCOCC3)nc3sc4c(NCCN)ncnc4c23)CO1	-3.5	69.5*	-69.4	/	/	-1.1
C/C(=N\NC(=O)C1CC1c1ccccc1)c1cccs1 (configuration not stated)	-0.9	-4.9	2.7	1.0	19.0	1.6
